PubChem BioAssay (Tox21)
Inconclusive results are not listed. A call without a number means that no potency is given here. Active and inactive are the calls of the source. Unless noted, the call rests on the fitted dose curve.

Experiment: qHTS assay to identify small molecule agonists of the endoplasmic reticulum stress response signaling pathway (AID 1159516; active means well fitted activation curve with a large enough effect in the signal ratio in the repeat runs, not every such curve was filed as active; the % refers to the signal ratio)
Conditions: ESRE-bla HeLa, ER stress beta-lactamase reporter, 5 h; series mostly up to 61 µM
Method in brief: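 CellSensor ESRE-bla HeLa cells, 1,500 per well, plated overnight, then exposed to compounds for 5 hr at 37 C. Beta-lactamase reporter read with LiveBLAzer B/G FRET substrate after 2 hr at room temperature, 405 nm excitation, 460 and 530 nm emission.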
For `Cc1ccc(C)o1`, the Potency was “inactive”. With `CCCCCCCCCC(=O)OCC` the Potency was “inactive”. With `CC[C@H](C)[C@@H](C(=O)O)n1sc2ccccc2c1=O` the Potency was “inactive”. With `O=C(NS(=O)(=O)/C=C/c1cccs1)c1ccc(F)cc1Br` the Potency was “inactive”. With `CC(=O)O[C@H]1C[C@@H]2CC[C@@H]3[C@H](CC[C@@]4(C)[C@H]3C[C@H]([N+]3(C)CCCCC3)[C@@H]4OC(C)=O)[C@@]2(C)C[C@@H]1N1CCCCC1` the Potency was “inactive”. With `CC(C)(C)c1cc(CCC(=O)OCC(COC(=O)CCc2cc(C(C)(C)C)c(O)c(C(C)(C)C)c2)(COC(=O)CCc2cc(C(C)(C)C)c(O)c(C(C)(C)C)c2)COC(=O)CCc2cc(C(C)(C)C)c(O)c(C(C)(C)C)c2)cc(C(C)(C)C)c1O` the Potency was “inactive”. In the case of `CN(C)C/C=C(/c1ccc(Br)cc1)c1cccnc1`, the Potency is reported as “inactive”. For `O=c1[nH]cnc2ccccc12`, the Potency was “inactive”. With `Cc1ccc(C(=O)C(C)CN2CCCCC2)cc1` (stereo not drawn) the Potency was “inactive”. In the case of `CC(C)c1ccccc1C(C)C`, the Potency is reported as “inactive”. For `CC(C)(C)c1ccc(S)cc1`, the Potency was “inactive”. In the case of `CC(=O)[C@@]1(O)CC[C@H]2[C@@H]3C[C@H](C)C4=CC(=O)CC[C@]4(C)[C@H]3CC[C@@]21C`, the Potency is reported as “inactive”. For `C#CCOC(=O)[C@@H](C)Oc1ccc(Oc2ncc(Cl)cc2F)cc1`, the Potency was “inactive”. In the case of `N#CCc1cccc(C(F)(F)F)c1`, the Potency is reported as “inactive”. In the case of `CN(C)CC[C@@H](c1ccc(Br)cc1)c1ccccn1`, the Potency is reported as “inactive”. In the case of `CC1=CC(=O)/C(=C(/C)O)C(=O)O1`, the Potency is reported as “inactive”. In the case of `O=C(NN1CCCC1)NS(=O)(=O)c1ccc(Cl)cc1`, the Potency is reported as “inactive”. For `Nc1nc(N)c(-c2ccccc2)s1`, the Potency was “inactive”. For `Oc1ccc(C(O)CNCCCCCCNCC(O)c2ccc(O)c(O)c2)cc1O` (stereo not drawn), the Potency was “inactive”. In the case of `O=C(CC(=O)c1ccccc1)c1ccccc1`, the Potency is reported as “inactive”. In the case of `OC(CCN1CCCCC1)(c1ccccc1)C1CCCCC1` (stereo not drawn), the Potency is reported as “inactive”. For `O=C1Nc2cc(Cl)ccc2Oc2ccccc21`, the Potency was “inactive”. In the case of `CC(=O)/C=C/C1C(C)=CCCC1(C)C` (stereo not drawn), the Potency is reported as “inactive”. With `Oc1ccc(O)c2c(O)cccc12` the Potency was “inactive”. For `CCCCCOC(=O)COc1cc(N2C(=O)C3=C(CCCC3)C2=O)c(F)cc1Cl`, the Potency was “inactive”. With `Cn1c(NCCN(CCO)CCCc2ccc([N+](=O)[O-])cc2)cc(=O)n(C)c1=O` the Potency was “inactive”. With `Cc1ccccn1` the Potency was “inactive”. For `C=CC(C)(CCC=C(C)C)OC(=O)c1ccccc1` (stereo not drawn), the Potency was “inactive”. With `O=S1(=O)c2cccc3cccc(c23)N1CCCN1CCN(c2ccc(F)cc2)CC1` the Potency was “inactive”. In the case of `Cc1ncsc1CCO`, the Potency is reported as “inactive”. For `Cc1cc(C)c(S(=O)(=O)O)cc1N=Nc1cc(S(=O)(=O)O)c2ccccc2c1O`, the Potency was “inactive”. In the case of `CCCCCOC(=O)c1ccc(O)cc1`, the Potency is reported as “inactive”. With `O=[N+]([O-])c1cc[n+]([O-])cc1` the Potency was “inactive”. For `CC(C)(Oc1ccc(Cl)cc1)C(=O)OCCCOC(=O)C(C)(C)Oc1ccc(Cl)cc1`, the Potency was “inactive”. For `CCCC(C)C`, the Potency was “inactive”. With `CN(c1nccc(=O)[nH]1)C1CCN(c2nc3ccccc3n2Cc2ccc(F)cc2)CC1` the Potency was “inactive”. In the case of `CCCC(=O)OCC`, the Potency is reported as “inactive”. For `O=S1(=O)N=C(O)c2ccccc21`, the Potency was “inactive”. With `O=C(O)/C=C/c1cnc[nH]1` the Potency was “inactive”.

Experiment: qHTS assay to identify small molecule agonists of the endoplasmic reticulum stress response signaling pathway - cell viability counter screen (AID 1159517);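 further: HeLa cells carrying an ER stress response element beta-lactamase reporter; nearly all actives have a fitted effect of over 50% in size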
Conditions: ESRE-bla HeLa viability, CellTiter-Glo luminescence, 5 h; series mostly up to 61 µM
Method in brief: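 Luminescence readout: CellTiter-Glo, 30 min RT, same wells as the ESRE-bla reporter read. HeLa ESRE-bla, 1,500 cells/well, o/n 37 C; cpd 5 hr 37 C/5% CO2.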
With `Cc1ccc(C)o1` the outcome was “inactive”. For `CCCCCCCCCC(=O)OCC`, the outcome was “inactive”. In the case of `CC[C@H](C)[C@@H](C(=O)O)n1sc2ccccc2c1=O`, the outcome is reported as “inactive”. In the case of `O=C(NS(=O)(=O)/C=C/c1cccs1)c1ccc(F)cc1Br`, the outcome is reported as “inactive”. In the case of `CC(=O)O[C@H]1C[C@@H]2CC[C@@H]3[C@H](CC[C@@]4(C)[C@H]3C[C@H]([N+]3(C)CCCCC3)[C@@H]4OC(C)=O)[C@@]2(C)C[C@@H]1N1CCCCC1`, the outcome is reported as “inactive”. For `CC(C)(C)c1cc(CCC(=O)OCC(COC(=O)CCc2cc(C(C)(C)C)c(O)c(C(C)(C)C)c2)(COC(=O)CCc2cc(C(C)(C)C)c(O)c(C(C)(C)C)c2)COC(=O)CCc2cc(C(C)(C)C)c(O)c(C(C)(C)C)c2)cc(C(C)(C)C)c1O`, the outcome was “inactive”. In the case of `CN(C)C/C=C(/c1ccc(Br)cc1)c1cccnc1`, the outcome is reported as “inactive”. For `O=c1[nH]cnc2ccccc12`, the outcome was “inactive”. In the case of `Cc1ccc(C(=O)C(C)CN2CCCCC2)cc1` (stereo not drawn), the outcome is reported as “inactive”. With `CC(C)c1ccccc1C(C)C` the outcome was “inactive”. With `CC(C)(C)c1ccc(S)cc1` the outcome was “inactive”. For `CC(=O)[C@@]1(O)CC[C@H]2[C@@H]3C[C@H](C)C4=CC(=O)CC[C@]4(C)[C@H]3CC[C@@]21C`, the outcome was “inactive”. For `C#CCOC(=O)[C@@H](C)Oc1ccc(Oc2ncc(Cl)cc2F)cc1`, the outcome was “inactive”. In the case of `N#CCc1cccc(C(F)(F)F)c1`, the outcome is reported as “inactive”. With `CN(C)CC[C@@H](c1ccc(Br)cc1)c1ccccn1` the outcome was “inactive”. In the case of `CC1=CC(=O)/C(=C(/C)O)C(=O)O1`, the outcome is reported as “inactive”. In the case of `O=C(NN1CCCC1)NS(=O)(=O)c1ccc(Cl)cc1`, the outcome is reported as “inactive”. In the case of `Nc1nc(N)c(-c2ccccc2)s1`, the outcome is reported as “inactive”. With `Oc1ccc(C(O)CNCCCCCCNCC(O)c2ccc(O)c(O)c2)cc1O` (stereo not drawn) the outcome was “inactive”. In the case of `O=C(CC(=O)c1ccccc1)c1ccccc1`, the outcome is reported as “inactive”. With `OC(CCN1CCCCC1)(c1ccccc1)C1CCCCC1` (stereo not drawn) the outcome was “inactive”. In the case of `O=C1Nc2cc(Cl)ccc2Oc2ccccc21`, the outcome is reported as “inactive”. In the case of `CC(=O)/C=C/C1C(C)=CCCC1(C)C` (stereo not drawn), the outcome is reported as “inactive”. In the case of `Oc1ccc(O)c2c(O)cccc12`, the outcome is reported as “inactive”. With `CCCCCOC(=O)COc1cc(N2C(=O)C3=C(CCCC3)C2=O)c(F)cc1Cl` the outcome was “inactive”. In the case of `Cn1c(NCCN(CCO)CCCc2ccc([N+](=O)[O-])cc2)cc(=O)n(C)c1=O`, the outcome is reported as “inactive”. In the case of `Cc1ccccn1`, the outcome is reported as “inactive”. For `C=CC(C)(CCC=C(C)C)OC(=O)c1ccccc1` (stereo not drawn), the outcome was “inactive”. In the case of `O=S1(=O)c2cccc3cccc(c23)N1CCCN1CCN(c2ccc(F)cc2)CC1`, the outcome is reported as “inactive”. For `Cc1ncsc1CCO`, the outcome was “inactive”. For `Cc1cc(C)c(S(=O)(=O)O)cc1N=Nc1cc(S(=O)(=O)O)c2ccccc2c1O`, the outcome was “inactive”. In the case of `CCCCCOC(=O)c1ccc(O)cc1`, the outcome is reported as “inactive”. In the case of `O=[N+]([O-])c1cc[n+]([O-])cc1`, the outcome is reported as “inactive”. For `CC(C)(Oc1ccc(Cl)cc1)C(=O)OCCCOC(=O)C(C)(C)Oc1ccc(Cl)cc1`, the outcome was “inactive”. For `CCCC(C)C`, the outcome was “inactive”. For `CN(c1nccc(=O)[nH]1)C1CCN(c2nc3ccccc3n2Cc2ccc(F)cc2)CC1`, the outcome was “inactive”. With `CCCC(=O)OCC` the outcome was “inactive”. With `O=S1(=O)N=C(O)c2ccccc21` the outcome was “inactive”. For `O=C(O)/C=C/c1cnc[nH]1`, the outcome was “inactive”.
